{"source": "PubChem BioAssay (NCI)", "note": "Compounds without any hit were thinned out: in the full panel of roughly 83,000, 20% have a hit.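 Compound tested at a single concentration for 48 hours in 96-well plates; a percent growth value below 10 was scored as active.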 Active and inactive are the calls of the source."}
{"system": "NCI-H460 lung", "experiment": "NCI-60 one-dose screen, 48 h (100 = growth as untreated, 0 = no growth, -100 = all killed)", "settings": "10 µM unless noted"}
{"smiles": "O=C1Nc2ccc(Cl)cc2C12Nc1cc(Cl)ccc1S2", "note": "(stereo not drawn)", "growth": "62.7% (inactive)"}
{"smiles": "O=C1/C(=C/c2ccccc2)CN(C(=O)CCN2CCC(=NO)CC2)C/C1=C\\c1ccccc1", "growth": "-32.2% (active)"}
{"smiles": "O=[N+]([O-])c1cccc(-c2nc3sccn3c2-c2ccnc(NCCCNS(=O)(=O)c3ccc(Cl)cc3)n2)c1", "growth": "57.4% (inactive)"}
{"smiles": "Cc1ccc(S(=O)(=O)Nc2c(Br)cc(Br)cc2C(N)=O)cc1", "growth": "105% (inactive)"}
{"smiles": "CN(C[C@H]1Cc2c(cccc2N2CCN(Cc3ccccn3)CC2)CN1)[C@H]1CCCc2cccnc21", "growth": "28.1% (inactive)"}
{"smiles": "CC(C)(C)OC(=O)NC(CSCc1ccccc1)C(=O)ON1C(=O)CCC1=O", "note": "(stereo not drawn)", "growth": "111% (inactive)"}
{"smiles": "COc1ccc(-c2ccc(-c3ccc(C(=N)N)s3)s2)cc1Cl", "growth": "-36.5% (active)"}
{"smiles": "O=[N+]([O-])c1ccc(C(c2ccccc2)c2ccccc2)cc1", "growth": "94% (inactive)"}
{"smiles": "CCN(CC)c1ccc2[nH]c3c(C(N)=O)cc(=O)c(=O)c=3oc2c1", "growth": "-31.8% (active)"}
{"smiles": "CCNc1nc(S(=O)(=O)CC)nc2ccccc12", "growth": "101% (inactive)"}
{"smiles": "CCC(=O)Oc1ccc(/C(=C(/C)Cc2cccc(OC)c2)c2ccc(OCCN(C)C)cc2)cc1", "growth": "90.1% (inactive)"}
{"smiles": "Nc1nc(-c2ccccc2)c(CCCOc2ccc(NC(=O)CBr)cc2)c(=O)[nH]1", "growth": "108% (inactive)"}
{"smiles": "CN(C)CCOC(=O)Nc1ccccc1Cl", "growth": "105% (inactive)"}
{"smiles": "c1ccc(-c2nnc(-c3ccccn3)s2)nc1", "growth": "102% (inactive)"}
{"smiles": "COc1ccc(-c2nc(N3CCCC3=O)sc2Br)cc1OC", "growth": "108% (inactive)"}
{"smiles": "C=C1CCC2C3(C)COC(c4c(OC)cccc4OC)OC3CCC2(C)C1C/C=C1/C(=O)OCC1O", "note": "(stereo not drawn)", "growth": "89% (inactive)"}
{"smiles": "c1cc2[nH]ncc2cc1-c1nc2ccc3[nH]ncc3c2c2c1CCC2", "growth": "31.5% (inactive)"}
{"smiles": "COc1ccc2c(c1)[nH]c(=O)c1c3cc(OC)ccc3cn21", "growth": "-33% (active)"}
{"smiles": "NC(N)=Nc1nc2ccccc2o1", "growth": "99.8% (inactive)"}
{"smiles": "Nc1ccc(C(=O)CSc2nc3ccccc3[nH]2)cc1", "growth": "106% (inactive)"}
{"smiles": "CC(C)(C)n1cc(-c2ccnc(NCCCNS(=O)(=O)c3ccc(F)cc3)c2)c(-c2cccc(O)c2)n1", "growth": "18.3% (inactive)"}
{"smiles": "COc1ccccc1CNCCCN1C(=O)c2ccc3c4c(ccc(c24)C1=O)C(=O)N(CCCNCCCCNCCCN)C3=O", "growth": "-30.2% (active)"}
{"smiles": "O=C(CCl)N(C1CCCCC1)C1CCCCC1", "growth": "107% (inactive)"}
